# PubChem BioAssay AID1159580 (chemical genetic matrix, 2015)
# Hit rate of the full screen: of about 5,500 compounds, about 2,000 (36%) were called active. Another 18% or so got no clear call; they are omitted. This is one part of the list. Unmarked numbers belong to inactive results. No stated cut-off is given here; in the data, active means normalized growth mostly below about 0.91 (no sharp cut-off); inconclusive means no clear call, values can overlap the other calls; inactive means mostly above about 0.92.
# Assay: chemical genetic growth profiling, strain panel (AID 1159580);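 further: tested at 20 µM; growth read once vehicle control cultures reached saturation at 30 °C; 1 = growth at the plate median or of vehicle wells; lower values mean less growth of the strain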
# Details: growth OD
smiles,measurement,setting,value
C=C[C@@](C)(O)CCC1C(=C)CCC2[C@@](C)(CO)CCC[C@]12C (some centres undefined),normalized growth,"S. cerevisiae deletion strains, locus YJR066W, strain TOR1, hits give low values",0.868
same,normalized growth,"S. cerevisiae deletion strains, locus YJR075W, strain HOC1, hits give low values",1.05
same,normalized growth,"S. cerevisiae deletion strains, locus YKL009W, strain mrt4, hits give low values",0.776 (active)
same,normalized growth,"S. cerevisiae deletion strains, locus YKL068W, hits give low values",1.02
same,normalized growth,"S. cerevisiae deletion strains, locus YKL085W, strain MDH1 (second series), hits give low values",0.994
same,normalized growth,"S. cerevisiae deletion strains, locus YKL085W, strain MDH1, hits give low values",0.994
same,normalized growth,"S. cerevisiae deletion strains, locus YKL160W, strain elf1, hits give low values",0.966
same,normalized growth,"S. cerevisiae deletion strains, locus YKL190W, strain CNB1, hits give low values",1.06
same,normalized growth,"S. cerevisiae deletion strains, locus YKR001C, strain vps1, hits give low values",1
same,normalized growth,"S. cerevisiae deletion strains, locus YKR026C, strain gcn3, hits give low values",1.08
same,normalized growth,"S. cerevisiae deletion strains, locus YKR091W, strain srl3, hits give low values",1.07
same,normalized growth,"S. cerevisiae deletion strains, locus YLL001W, strain dnm1, hits give low values",0.935
same,normalized growth,"S. cerevisiae deletion strains, locus YLL026W, hits give low values",1.03
same,normalized growth,"S. cerevisiae deletion strains, locus YLL041C, strain sdh2, hits give low values",1.08 [resistant] (active)
same,normalized growth,"S. cerevisiae deletion strains, locus YLR027C, strain aat2, hits give low values",0.997
same,normalized growth,"S. cerevisiae deletion strains, locus YLR039C, strain RIC1, hits give low values",0.868
same,normalized growth,"S. cerevisiae deletion strains, locus YLR058C, strain SHM2, hits give low values",1
same,normalized growth,"S. cerevisiae deletion strains, locus YLR102C, strain apc9, hits give low values",1.05
same,normalized growth,"S. cerevisiae deletion strains, locus YLR113W, strain HOG1, hits give low values",0.891
same,normalized growth,"S. cerevisiae deletion strains, locus YLR221C, strain rsa3, hits give low values",0.982
same,normalized growth,"S. cerevisiae deletion strains, locus YLR258W, strain gsy2, hits give low values",1
same,normalized growth,"S. cerevisiae deletion strains, locus YLR262C, strain YPT6 (second series), hits give low values",0.733 (active)
same,normalized growth,"S. cerevisiae deletion strains, locus YLR268W, strain sec22, hits give low values",0.959
same,normalized growth,"S. cerevisiae deletion strains, locus YLR320W, strain mms22, hits give low values",0.98
same,normalized growth,"S. cerevisiae deletion strains, locus YLR330W, strain CHS5, hits give low values",1.05
same,normalized growth,"S. cerevisiae deletion strains, locus YLR342W, strain FKS1 (second series), hits give low values",0.883
same,normalized growth,"S. cerevisiae deletion strains, locus YLR342W, strain FKS1, hits give low values",0.999
same,normalized growth,"S. cerevisiae deletion strains, locus YLR357W, strain rsc2, hits give low values",1.16 [resistant] (active)
same,normalized growth,"S. cerevisiae deletion strains, locus YLR370C, strain arc18, hits give low values",1.04
same,normalized growth,"S. cerevisiae deletion strains, locus YLR371W, strain rom2, hits give low values",1.12 [resistant] (active)
same,normalized growth,"S. cerevisiae deletion strains, locus YLR384C, strain iki3, hits give low values",1.09 [resistant] (active)
same,normalized growth,"S. cerevisiae deletion strains, locus YLR418C, strain cdc73, hits give low values",1.07
same,normalized growth,"S. cerevisiae deletion strains, locus YML016C, strain PPZ1, hits give low values",1.04
same,normalized growth,"S. cerevisiae deletion strains, locus YML032C, strain rad52, hits give low values",0.912
same,normalized growth,"S. cerevisiae deletion strains, locus YML120C, strain ndi1, hits give low values",0.974
same,normalized growth,"S. cerevisiae deletion strains, locus YML124C, strain tub3, hits give low values",1.04
same,normalized growth,"S. cerevisiae deletion strains, locus YMR058W, strain fet3, hits give low values",0.992
same,normalized growth,"S. cerevisiae deletion strains, locus YMR078C, strain ctf18, hits give low values",1.05
same,normalized growth,"S. cerevisiae deletion strains, locus YMR125W, strain sto1, hits give low values",1.13 [resistant] (active)
same,normalized growth,"S. cerevisiae deletion strains, locus YMR129W, hits give low values",1.06
same,normalized growth,"S. cerevisiae deletion strains, locus YMR205C, strain PFK2, hits give low values",0.969
same,normalized growth,"S. cerevisiae deletion strains, locus YMR223W, strain ubp8, hits give low values",0.995
same,normalized growth,"S. cerevisiae deletion strains, locus YMR231W, strain pep5, hits give low values",1.05
same,normalized growth,"S. cerevisiae deletion strains, locus YMR263W, strain SAP30, hits give low values",1.07
same,normalized growth,"S. cerevisiae deletion strains, locus YMR307W, strain GAS1, hits give low values",0.91
same,normalized growth,"S. cerevisiae deletion strains, locus YNL067W, strain RPL9B, hits give low values",0.979
same,normalized growth,"S. cerevisiae deletion strains, locus YNL071W, strain lat1, hits give low values",1
same,normalized growth,"S. cerevisiae deletion strains, locus YNL153C, strain GIM3, hits give low values",0.971
same,normalized growth,"S. cerevisiae deletion strains, locus YNL183C, strain NPR1, hits give low values",0.842
same,normalized growth,"S. cerevisiae deletion strains, locus YNL209W, strain ssb2, hits give low values",0.984
same,normalized growth,"S. cerevisiae deletion strains, locus YNL233W, strain BNI4, hits give low values",1.07
same,normalized growth,"S. cerevisiae deletion strains, locus YNL248C, strain rpa49, hits give low values",0.983
same,normalized growth,"S. cerevisiae deletion strains, locus YNL250W, strain rad50, hits give low values",0.995
same,normalized growth,"S. cerevisiae deletion strains, locus YNL271C, strain bni1, hits give low values",1
same,normalized growth,"S. cerevisiae deletion strains, locus YNL298W, strain CLA4, hits give low values",0.88 (active)
same,normalized growth,"S. cerevisiae deletion strains, locus YNL307C, strain MCK1, hits give low values",1.03
same,normalized growth,"S. cerevisiae deletion strains, locus YNL322C, strain KRE1 (second series), hits give low values",0.933
same,normalized growth,"S. cerevisiae deletion strains, locus YNR049C, strain mso1, hits give low values",1.06
same,normalized growth,"S. cerevisiae deletion strains, locus YNR052C, strain pop2, hits give low values",0.929
same,normalized growth,"S. cerevisiae deletion strains, locus YOL006C, strain TOP1, hits give low values",0.948
same,normalized growth,"S. cerevisiae deletion strains, locus YOL012C, strain htz1",1.69
same,normalized growth,"S. cerevisiae deletion strains, locus YOL147C, strain pex11, hits give low values",1.04
same,normalized growth,"S. cerevisiae deletion strains, locus YOR001W, strain rrp6, hits give low values",0.986
same,normalized growth,"S. cerevisiae deletion strains, locus YOR061W, strain CKA2, hits give low values",0.955
same,normalized growth,"S. cerevisiae deletion strains, locus YOR069W, strain VPS5, hits give low values",1.02
same,normalized growth,"S. cerevisiae deletion strains, locus YOR070C, strain gyp1, hits give low values",0.982
same,normalized growth,"S. cerevisiae deletion strains, locus YOR080W, strain dia2, hits give low values",1.01
same,normalized growth,"S. cerevisiae deletion strains, locus YOR083W, strain WHI5, hits give low values",0.939
same,normalized growth,"S. cerevisiae deletion strains, locus YOR106W, strain vam3, hits give low values",0.933
same,normalized growth,"S. cerevisiae deletion strains, locus YOR136W, strain idh2, hits give low values",1.01
same,normalized growth,"S. cerevisiae deletion strains, locus YOR144C, strain elg1, hits give low values",0.989
same,normalized growth,"S. cerevisiae deletion strains, locus YOR184W, strain ser1, hits give low values",0.679 (active)
same,normalized growth,"S. cerevisiae deletion strains, locus YOR231W, strain MKK1, hits give low values",0.85 (active)
same,normalized growth,"S. cerevisiae deletion strains, locus YOR265W, strain rbl2, hits give low values",1.03
same,normalized growth,"S. cerevisiae deletion strains, locus YOR270C, strain vph1, hits give low values",0.839
same,normalized growth,"S. cerevisiae deletion strains, locus YOR290C, strain snf2, hits give low values",0.916
same,normalized growth,"S. cerevisiae deletion strains, locus YOR316C, strain cot1, hits give low values",1.06
same,normalized growth,"S. cerevisiae deletion strains, locus YPL051W, strain arl3, hits give low values",0.935
same,normalized growth,"S. cerevisiae deletion strains, locus YPL078C, strain atp4, hits give low values",0.939
same,normalized growth,"S. cerevisiae deletion strains, locus YPL106C, strain sse1, hits give low values",1.22 [resistant] (active)
same,normalized growth,"S. cerevisiae deletion strains, locus YPL240C, strain hsp82, hits give low values",1.06
same,normalized growth,"S. cerevisiae deletion strains, locus YPL241C, strain CIN2, hits give low values",1.07 [resistant] (active)
same,normalized growth,"S. cerevisiae deletion strains, locus YPL256C, strain CLN2, hits give low values",0.915
same,normalized growth,"S. cerevisiae deletion strains, locus YPR119W, strain clb2, hits give low values",1.07 [resistant] (active)
same,normalized growth,"S. cerevisiae deletion strains, locus YPR141C, strain kar3, hits give low values",1.07
same,normalized growth,"S. cerevisiae deletion strains, locus YPR163C, strain tif3, hits give low values",0.977
same,normalized growth,"S. cerevisiae deletion strains, locus YPR167C, strain met16, hits give low values",1.01
same,normalized growth,"S. cerevisiae deletion strains, strain wtn01, hits give low values",0.945
same,normalized growth,"S. cerevisiae strains, strain wild type, hits give low values",1
